The source of these data is PubChem BioAssay (NCATS).

A short description of assay [1]: Viability qHTS for spleen associated tyrosine kinase inhibitor (SYKi) drug resistant MV4-11 cells (AID 1963824). Note: nearly all actives have a fitted effect of over 35% in size. The method in brief: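 CellTiter-Glo luminescence, read 10 min after reagent addition, reports viability after a 72 hr compound exposure. Cells are an MV4-11 line made resistant to SYK inhibition, seeded at 500 per well onto compound-containing plates.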
On the technique in general: qHTS replaces the single test concentration by a dilution series.

Assay [2] can be described thus: Quantitative highthroughput screen to assess conditional lethalithy of NOMO1 cells grown in RPMI1640 with untreated serum (RPMI+s) (AID 1963876).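 For Viability: 100% = DMSO wells and 0% = empty wells without cells.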 Note: nearly all actives have a fitted effect of over 35% in size. The method in brief:
(§1)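 Each medium arm—HPLM with 10% dialyzed FBS, or RPMI1640 with 5 mM glucose and 10% untreated or dialyzed FBS—was screened against an 11-point, 3-fold compound titration for 48 h at 37 °C, with CellTiter-Glo luminescence as endpoint.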

Assay [3] can be described thus: Quantitative highthroughput screen to assess conditional lethalithy of NOMO1 cells grown in RPMI1640 with dialyzed fetal bovine serum (RPMI+ds) (AID 1963877).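 For Viability: series mostly up to about 46 µM; 100% = DMSO control wells and 0% = empty wells.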 Note: nearly all actives have a fitted effect of over 30% in size. In short, it runs like this:
as §1

A short description of assay [4]: Quantitative highthroughput screen to assess conditional lethalithy of NOMO1 cells grown in Human Plasma-Like Medium with dialyzed fetal bovine serum (HPLM+ds) (AID 1963878).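 For Viability: 100% = DMSO wells and 0% = empty wells on each plate.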 Note: nearly all actives have a fitted effect of over 35% in size. The method in brief:
as §1

Assay [5] is described as follows: Quantitative highthroughput screen to assess conditional lethalithy of P12 Ichikawa cells grown in Human Plasma-Like Medium with dialyzed fetal bovine serum (HPLM+ds) (AID 1963879). For Viability: series mostly up to about 46 µM. Note: nearly all actives have a fitted effect of over 35% in size. The note with it: Potency: viability. In short, it runs like this: as §1
The nature of assay [6]: Quantitative highthroughput screen to assess conditional lethalithy of P12 Ichikawa cells grown in RPMI1640 with dialyzed fetal bovine serum (RPMI+ds) (AID 1963880).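 For Viability: 100% = DMSO wells and 0% = empty wells on each plate.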 Note: nearly all actives have a fitted effect of over 35% in size. The note with it: Potency: P12-Ichikawa viability. The method in brief:
as §1

Assay [7] can be described thus: Quantitative highthroughput screen to assess conditional lethalithy of P12 Ichikawa cells grown in RPMI1640 with untreated serum (RPMI+s) (AID 1963881).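 For Viability: series mostly up to about 46 µM; 100% = DMSO wells and 0% = empty wells without cells.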 Note: nearly all actives have a fitted effect of over 35% in size. The note with it: Potency: viability. The method in brief: as §1
Assay [8] is described as follows: Quantitative highthroughput screen to assess conditional lethalithy of SEM cells grown in Human Plasma-Like Medium with dialyzed fetal bovine serum (HPLM+ds) (AID 1963882). For Viability: series mostly up to about 46 µM. Note: nearly all actives have a fitted effect of over 35% in size. The method in brief: as §1
The nature of assay [9]: Quantitative highthroughput screen to assess conditional lethalithy of SEM cells grown in RPMI1640 with unreated serum (RPMI+s) (AID 1963883).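 For Viability: 100% = DMSO wells and 0% = empty wells without cells.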 Note: nearly all actives have a fitted effect of over 35% in size. The method in brief:
as §1

The nature of assay [10]: Cellular viability qHTS for adrenocortical cancer (ACC) cell line NCI-H295R (AID 1963990). Note: nearly all actives have a fitted effect of over 60% in size. In short, it runs like this:
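CellTiter-Glo ATP luminescence, read 48 h after compound addition, measured viability of NCI-H295R adrenocortical cells grown serum-free with ITS. Final concentrations spanned up to 46 uM. Data normalized to DMSO and doxorubicin, fitted for IC50 and maximal response.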

Assay [11] is described as follows: Cellular viability qHTS for adrenocortical cancer (ACC) cell line SW-13 (AID 1963989).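 For activity (max response): cells grown in serum-free medium with ITS supplement; % is set by controls: 0 for no effect and ±100 for the full control effect.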 Note: nearly all actives have a fitted effect of over 65% in size. The note with it: SW-13 ACC cells viability, CellTiter-Glo, 48 h; activity (max response): active compounds read low. In short, it runs like this:
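Viability was read as CellTiter-Glo luminescence after 48 h compound treatment (up to 46 uM final) of SW-13 cells grown serum-free; titration curves were fit with a four-parameter logistic model to give IC50 and efficacy.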

Assay [12] in a line: Quantitative highthroughput screen to assess conditional lethalithy of SEM cells grown in RPMI1640 with dialyzed fetal bovine serum (RPMI+ds) (AID 1963884).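 For Viability: series mostly up to about 46 µM; 100% = DMSO control wells and 0% = empty wells without cells.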 Note: nearly all actives have a fitted effect of over 35% in size. In short, it runs like this: as §1

Where “and” joins values, the source holds several entries; their conditions need not be identical. Equal entries are not always repeated. Inconclusive results are not listed. Unmarked numbers belong to inactive results. Calls of active or inactive are those of the source. Calls come from the whole dose curve; as a rule, active = well fitted curve in the direction sought with a large enough effect; inconclusive = small, poorly fitted or top-dose-only effect, or another doubt; inactive = no such curve, though single readings can be large; an effect the other way counts as inactive or inconclusive.
Potency is the fitted concentration of half-maximal effect.

With `COc1ccc(Cc2ccc(NC(N)=O)cc2)cc1-c1cccc(Cl)c1`, the Potency in assay [1] was 18.6 µM (active); in assay [10] it was 28.2 µM (active). Moreover, the Potency result in [2], in [3], in assay [4], in [5], in [6] and in assay [7] was “inactive” each time. In addition, the Potency result in assay [8] and in [9] was “inactive” in each case.
For the molecule `CN(C)c1ccc2nc3ccc(=[N+](C)C)cc-3sc2c1`, the Potency in assay [1] was 372 nM (active) and 841 nM (active); in assay [2] it was 8.33 µM (active); in [3] it was 6.62 µM (active); in assay [4] it was 8.33 µM (active); in [5] it was 5.26 µM (active); in assay [6], 7.43 µM (active). The Potency in [7] is 5.9 µM (active); in [8], 9.35 µM (active); in assay [11] it was 7.08 µM (active) and 4.11 µM (active); in [10] it was 8.91 µM (active) and 8.2 µM (active).
With `Cc1c(OCC(F)(F)F)ccnc1CS(=O)c1nc2ccccc2[nH]1` (stereo unspecified), the Potency in assay [1] is 16.6 µM (active). In addition, the Potency entry in assay [2], in assay [3], in [4], in assay [5], in assay [6] and in assay [7] was “inactive” each time. For the same molecule, the Potency result in assay [8], in [9], in assay [12] and in assay [10] was “inactive” each time.
In the case of `CNC(=O)c1ccc(C)c(-n2c(C)cc(OCc3ccc(F)cc3F)c(Br)c2=O)c1`, in assay [1], the Potency is 8.2 µM (active). Moreover, the Potency result in assay [2], in [3], in [4], in assay [5], in [6] and in [7] was “inactive” throughout. Further, the Potency result in assay [8], in assay [9], in assay [12] and in assay [10] was “inactive” throughout.
With `COc1cccc(-c2cc(=O)c3ccccc3o2)c1N`, the Potency in assay [1] is 18.4 µM (active). Moreover, the Potency entry in assay [2], in [3], in assay [4], in [5], in assay [6] and in [7] was “inactive” throughout. In addition, the Potency result in [8], in [12] and in [10] was “inactive” throughout. In addition, the activity (max response) in assay [11] was 0.813%.
Regarding `C=C(C)[C@@H]1CC[C@]2(C(=O)O)CC[C@]3(C)[C@H](CC[C@@H]4[C@@]5(C)CC[C@H](O)C(C)(C)[C@@H]5CC[C@]43C)[C@@H]12`, in assay [1], the Potency is 2.95 µM (active). The Potency entry in [2], in assay [3], in assay [4], in [5], in assay [6] and in assay [7] was “inactive” each time. Further, the Potency entry in [8] and in [10] was “inactive” throughout. Further, in assay [11], the activity (max response) is 19.8%.
Turning to `CC(C)(O)CCc1ccc(OCc2cc(-c3cccc(OC(F)F)c3)c3ncccc3c2)cc1`, the Potency was 16.6 µM (active) in [1] and 25.1 µM (active) in assay [10]. The Potency result in assay [2], in [3], in assay [4], in assay [5], in assay [6] and in assay [7] was “inactive” each time. Also, the Potency result in assay [8], in [9] and in assay [12] was “inactive” throughout.
`COc1ccc(CC2SC(=O)NC2=O)cc1C(=O)NCc1ccc(C(F)(F)F)cc1` (stereo unspecified): in [1], the Potency is 18.6 µM (active). Further, the Potency result in assay [2], in assay [3], in assay [4], in assay [5], in assay [6] and in assay [7] was “inactive” in each case. Further, the activity (max response) in assay [11] was -17.2%.
In the case of `COc1cc(OC)c(NC(=O)Nc2cc(C)on2)cc1Cl`, the Potency in [1] is 6.61 µM (active). For the same molecule, the Potency entry in assay [2], in assay [3], in assay [4], in assay [5], in assay [6] and in [7] was “inactive” in each case. Besides, the Potency result in assay [9] and in assay [12] was “inactive” throughout. Also, in assay [11], the activity (max response) was -19.6%.
Take `Cc1cc(NC(=O)Nc2ccc(N(C)C)cc2)c2cc(F)cc(F)c2n1`: the Potency in assay [1] was 10.2 µM (active). The Potency result in [2], in assay [3], in assay [4], in assay [5], in [6] and in assay [7] was “inactive” each time. Moreover, the Potency entry in assay [8], in assay [9], in assay [12] and in assay [10] was “inactive” in each case. Also, the activity (max response) in [11] was -2.18%.
As to `COc1ccc(C[C@@H](C)[C@@H](C)Cc2ccc(OC)c(OC)c2)cc1OC`, the Potency in assay [1] is 11.8 µM (active); in assay [2], 2.35 µM (active); in [3], 2.64 µM (active); in assay [4], 0.833 µM (active); in assay [5] it was 2.35 µM (active); in assay [6], 2.35 µM (active). Moreover, the Potency is 2.35 µM (active) in [7], 2.64 µM (active) in assay [8], 2.64 µM (active) in [9] and 2.64 µM (active) in assay [12]. For the same molecule, the activity (max response) in assay [11] was -32.2%. In addition, in assay [10], the Potency result was “inactive”.
With `C[C@@]12O[C@@H](C[C@]1(O)CO)n1c3ccccc3c3c4c(c5c6ccccc6n2c5c31)CNC4=O`, the Potency is 0.0074 µM (active) in assay [1]; 1.32 µM (active) in assay [2]; 1.32 µM (active) in [3]; 0.833 µM (active) in assay [4]; 0.935 µM (active) in assay [5]; 0.833 µM (active) in [6]. Also, the Potency was 0.662 µM (active) in assay [7]; 0.166 µM (active) in [8]; 0.0469 µM (active) in [9]; 0.105 µM (active) in assay [12]; 2.82 µM (active) in [11]; 3.98 µM (active) in assay [10].
`CC(C)Oc1ccc2c(=O)c(-c3ccccc3)coc2c1`: the Potency in assay [1] is 10.6 µM (active). The Potency entry in assay [2], in assay [3], in assay [4], in [5], in assay [6] and in assay [7] was “inactive” each time. The Potency result in assay [8] and in assay [10] was “inactive” each time. Moreover, in assay [11], the activity (max response) is -5.36% and 3.78%.
Turning to `COc1ccc2c(c1)c(CC(=O)OCC(=O)O)c(C)n2C(=O)c1ccc(Cl)cc1`, the Potency entry in assay [1], in assay [2], in [3], in [4], in assay [5] and in assay [6] was “inactive” throughout. Also, the Potency entry in assay [7], in assay [8], in assay [9], in assay [12] and in assay [10] was “inactive” each time. Moreover, the activity (max response) in assay [11] is -2.34%.
For `C[C@]12CC[C@H](O)CC1=CCC1C2CC[C@]2(C)C(n3cnc4ccccc43)=CCC12` (stereo partly specified), in [1], the Potency was 7.42 µM (active). Moreover, the Potency entry in assay [2], in assay [3], in assay [4], in assay [5], in assay [6] and in assay [7] was “inactive” throughout. Also, the Potency result in [8], in assay [9] and in [10] was “inactive” each time.
As to `C=CC(=O)Nc1cc2c(Nc3ccc(F)c(Cl)c3)ncnc2cc1C#CC(C)(C)N1CCN(C)CC1`, the Potency in assay [1] is 0.517 µM (active); in [2] it was 9.35 µM (active); in assay [3], 5.26 µM (active); in assay [4] it was 5.26 µM (active); in assay [5] it was 5.26 µM (active); in assay [6], 5.26 µM (active). The Potency was 5.9 µM (active) in assay [7]; 2.96 µM (active) in [9]; 3.32 µM (active) in [12]; 3.16 µM (active) in [11]; 3.16 µM (active) in assay [10].
